Where “and” joins values, the source holds several entries; their conditions need not be identical. Equal values may be shown once. Among all 5,500 compounds or so, about 2,000 (36%) were called active. About 18% were inconclusive and are not listed. Cut-off read from the data, not from the text of the source: active = normalized growth mostly below about 0.91 (no sharp cut-off); inconclusive = no clear call, values can overlap the other calls; inactive = mostly above about 0.92. The list shows a part of the results.
Assay: chemical genetic growth profiling, strain panel (AID 1159580);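 note: tested at 20 µM; growth read once vehicle control cultures reached saturation at 30 °C; 1 = growth at the plate median or of vehicle wells; lower values mean less growth of the strain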
Conditions: growth OD

Measured: normalized growth

Cc1c(OCC(F)(F)F)ccnc1CS(=O)c1nc2ccccc2[nH]1 (stereo not given)
inactive: S. cerevisiae deletion strains, locus YJR075W, strain HOC1, stronger effect = lower value 0.948 and 0.981 | S. cerevisiae deletion strains, locus YKL009W, strain mrt4, stronger effect = lower value 0.991 | S. cerevisiae deletion strains, locus YKL068W, stronger effect = lower value 0.997 | S. cerevisiae deletion strains, locus YKL085W, strain MDH1 (second series), stronger effect = lower value 0.939 | S. cerevisiae deletion strains, locus YKL085W, strain MDH1, stronger effect = lower value 0.939 | S. cerevisiae deletion strains, locus YKL160W, strain elf1, stronger effect = lower value 1.01 | S. cerevisiae deletion strains, locus YKL190W, strain CNB1, stronger effect = lower value 0.987 | S. cerevisiae deletion strains, locus YKR001C, strain vps1, stronger effect = lower value 0.914 | S. cerevisiae deletion strains, locus YKR026C, strain gcn3, stronger effect = lower value 1 | S. cerevisiae deletion strains, locus YKR091W, strain srl3, stronger effect = lower value 1.01 | S. cerevisiae deletion strains, locus YLL001W, strain dnm1, stronger effect = lower value 1.01 | S. cerevisiae deletion strains, locus YLL026W, stronger effect = lower value 1.02 | S. cerevisiae deletion strains, locus YLL041C, strain sdh2, stronger effect = lower value 1.01 | S. cerevisiae deletion strains, locus YLR027C, strain aat2, stronger effect = lower value 1.01 | S. cerevisiae deletion strains, locus YLR039C, strain RIC1, stronger effect = lower value 0.985 | S. cerevisiae deletion strains, locus YLR058C, strain SHM2, stronger effect = lower value 0.966 | S. cerevisiae deletion strains, locus YLR102C, strain apc9, stronger effect = lower value 1 | S. cerevisiae deletion strains, locus YLR221C, strain rsa3, stronger effect = lower value 1 | S. cerevisiae deletion strains, locus YLR258W, strain gsy2, stronger effect = lower value 1.02 | S. cerevisiae deletion strains, locus YLR262C, strain YPT6 (second series), stronger effect = lower value 1.05 | S. cerevisiae deletion strains, locus YLR262C, strain YPT6, stronger effect = lower value 0.998 | S. cerevisiae deletion strains, locus YLR320W, strain mms22, stronger effect = lower value 1.01 | S. cerevisiae deletion strains, locus YLR330W, strain CHS5, stronger effect = lower value 0.987 | S. cerevisiae deletion strains, locus YLR342W, strain FKS1 (second series), stronger effect = lower value 0.926 | S. cerevisiae deletion strains, locus YLR342W, strain FKS1, stronger effect = lower value 1.04 | S. cerevisiae deletion strains, locus YLR357W, strain rsc2, stronger effect = lower value 1.01 | S. cerevisiae deletion strains, locus YLR370C, strain arc18, stronger effect = lower value 1.02 | S. cerevisiae deletion strains, locus YLR371W, strain rom2, stronger effect = lower value 0.989 | S. cerevisiae deletion strains, locus YLR384C, strain iki3, stronger effect = lower value 1.02 | S. cerevisiae deletion strains, locus YML016C, strain PPZ1, stronger effect = lower value 0.979 | S. cerevisiae deletion strains, locus YML032C, strain rad52, stronger effect = lower value 0.93 | S. cerevisiae deletion strains, locus YML120C, strain ndi1, stronger effect = lower value 1.02 | S. cerevisiae deletion strains, locus YML124C, strain tub3, stronger effect = lower value 0.997 | S. cerevisiae deletion strains, locus YMR058W, strain fet3, stronger effect = lower value 1.01 | S. cerevisiae deletion strains, locus YMR078C, strain ctf18, stronger effect = lower value 0.989 | S. cerevisiae deletion strains, locus YMR125W, strain sto1, stronger effect = lower value 1.02 | S. cerevisiae deletion strains, locus YMR129W, stronger effect = lower value 1.02 | S. cerevisiae deletion strains, locus YMR205C, strain PFK2, stronger effect = lower value 1.04 | S. cerevisiae deletion strains, locus YMR223W, strain ubp8, stronger effect = lower value 0.981 | S. cerevisiae deletion strains, locus YMR231W, strain pep5, stronger effect = lower value 1.02 | S. cerevisiae deletion strains, locus YMR263W, strain SAP30, stronger effect = lower value 0.97 and 0.99 | S. cerevisiae deletion strains, locus YMR307W, strain GAS1, stronger effect = lower value 0.907 | S. cerevisiae deletion strains, locus YNL067W, strain RPL9B, stronger effect = lower value 0.958 | S. cerevisiae deletion strains, locus YNL071W, strain lat1, stronger effect = lower value 1.01 | S. cerevisiae deletion strains, locus YNL128W, strain TEP1, stronger effect = lower value 0.974 | S. cerevisiae deletion strains, locus YNL153C, strain GIM3, stronger effect = lower value 0.956 | S. cerevisiae deletion strains, locus YNL175C, strain NOP13, stronger effect = lower value 0.996 | S. cerevisiae deletion strains, locus YNL197C, strain WHI3, stronger effect = lower value 0.998 | S. cerevisiae deletion strains, locus YNL209W, strain ssb2, stronger effect = lower value 1.01 | S. cerevisiae deletion strains, locus YNL224C, strain SQS1, stronger effect = lower value 0.993 | S. cerevisiae deletion strains, locus YNL233W, strain BNI4, stronger effect = lower value 0.941 | S. cerevisiae deletion strains, locus YNL248C, strain rpa49, stronger effect = lower value 1.02 | S. cerevisiae deletion strains, locus YNL250W, strain rad50, stronger effect = lower value 0.902 | S. cerevisiae deletion strains, locus YNL322C, strain KRE1 (second series), stronger effect = lower value 1.02 | S. cerevisiae deletion strains, locus YNL322C, strain KRE1, stronger effect = lower value 0.998 | S. cerevisiae deletion strains, locus YNR049C, strain mso1, stronger effect = lower value 1.01 | S. cerevisiae deletion strains, locus YNR052C, strain pop2, stronger effect = lower value 0.98 | S. cerevisiae deletion strains, locus YOL006C, strain TOP1, stronger effect = lower value 0.989 | S. cerevisiae deletion strains, locus YOL012C, strain htz1 0.898 | S. cerevisiae deletion strains, locus YOL147C, strain pex11, stronger effect = lower value 0.965 | S. cerevisiae deletion strains, locus YOR001W, strain rrp6, stronger effect = lower value 1.02 | S. cerevisiae deletion strains, locus YOR061W, strain CKA2, stronger effect = lower value 0.992 | S. cerevisiae deletion strains, locus YOR069W, strain VPS5, stronger effect = lower value 0.989 | S. cerevisiae deletion strains, locus YOR070C, strain gyp1, stronger effect = lower value 1.02 | S. cerevisiae deletion strains, locus YOR080W, strain dia2, stronger effect = lower value 1.01 | S. cerevisiae deletion strains, locus YOR083W, strain WHI5 (second series), stronger effect = lower value 0.966 | S. cerevisiae deletion strains, locus YOR083W, strain WHI5, stronger effect = lower value 1.01 | S. cerevisiae deletion strains, locus YOR106W, strain vam3, stronger effect = lower value 0.991 | S. cerevisiae deletion strains, locus YOR136W, strain idh2, stronger effect = lower value 0.979 | S. cerevisiae deletion strains, locus YOR144C, strain elg1, stronger effect = lower value 0.977 | S. cerevisiae deletion strains, locus YOR184W, strain ser1, stronger effect = lower value 0.881 | S. cerevisiae deletion strains, locus YOR231W, strain MKK1, stronger effect = lower value 0.91 | S. cerevisiae deletion strains, locus YOR265W, strain rbl2, stronger effect = lower value 1.02 | S. cerevisiae deletion strains, locus YOR270C, strain vph1, stronger effect = lower value 1.06 | S. cerevisiae deletion strains, locus YOR290C, strain snf2, stronger effect = lower value 1.01 | S. cerevisiae deletion strains, locus YOR316C, strain cot1, stronger effect = lower value 0.988 | S. cerevisiae deletion strains, locus YPL051W, strain arl3, stronger effect = lower value 0.993 | S. cerevisiae deletion strains, locus YPL055C, strain LGE1, stronger effect = lower value 0.955 and 0.953 | S. cerevisiae deletion strains, locus YPL078C, strain atp4, stronger effect = lower value 1.02 | S. cerevisiae deletion strains, locus YPL106C, strain sse1, stronger effect = lower value 1.01 | S. cerevisiae deletion strains, locus YPL240C, strain hsp82, stronger effect = lower value 1.02 | S. cerevisiae deletion strains, locus YPL241C, strain CIN2, stronger effect = lower value 1 | S. cerevisiae deletion strains, locus YPR119W, strain clb2, stronger effect = lower value 0.996 | S. cerevisiae deletion strains, locus YPR141C, strain kar3, stronger effect = lower value 1.01 | S. cerevisiae deletion strains, locus YPR163C, strain tif3, stronger effect = lower value 0.976 | S. cerevisiae deletion strains, locus YPR167C, strain met16, stronger effect = lower value 0.988 | S. cerevisiae deletion strains, strain wtn01, stronger effect = lower value 0.95 | S. cerevisiae strains, strain wild type, stronger effect = lower value 0.972
active: S. cerevisiae deletion strains, locus YLR113W, strain HOG1, stronger effect = lower value 0.581 | S. cerevisiae deletion strains, locus YLR268W, strain sec22, stronger effect = lower value 0.826 | S. cerevisiae deletion strains, locus YLR418C, strain cdc73, stronger effect = lower value 0.828 | S. cerevisiae deletion strains, locus YNL183C, strain NPR1, stronger effect = lower value 0.789 | S. cerevisiae deletion strains, locus YNL271C, strain bni1, stronger effect = lower value 0.913 | S. cerevisiae deletion strains, locus YNL298W, strain CLA4, stronger effect = lower value 0.834 | S. cerevisiae deletion strains, locus YNL307C, strain MCK1, stronger effect = lower value 0.872
